# Source: PubChem (National Center for Advancing Translational Sciences (NCATS))
# HPGD inh: blocks human HPGD enzyme activity; P15428; purified HPGD, NADH fluorescence kinetic, PGE2 substrate; Potency, µM, for inactives: at the top dose activity change, negative = inhibition, usual class: inhibitors; hit rate 4.3% among 150,000; AID 894; active = well fitted inhibition curve with a large enough effect, not every such curve was filed as active; inconclusive = small, poorly fitted or top-dose-only effect, or another doubt; inactive = no such curve, though single readings can be large or run the other way; note: potency is the fitted concentration of half-maximal effect
# Target sequence (P15428 whole entry, looked up): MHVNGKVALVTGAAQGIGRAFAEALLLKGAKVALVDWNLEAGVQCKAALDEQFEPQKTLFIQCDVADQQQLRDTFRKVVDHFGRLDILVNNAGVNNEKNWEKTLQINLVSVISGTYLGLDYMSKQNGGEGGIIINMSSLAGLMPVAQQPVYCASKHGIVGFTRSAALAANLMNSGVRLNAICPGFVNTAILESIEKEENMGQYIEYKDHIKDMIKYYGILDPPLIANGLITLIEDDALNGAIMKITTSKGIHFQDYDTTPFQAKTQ
#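 NADH formation kinetics: reaction with 30 uM PGE2 and 1 mM NAD+ (final), 20 nM enzyme, Tris-HCl pH 8 with Tween 20, after 15 min compound preincubation at room temperature. Fluorescence change, last versus first of five reads.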
# IMPase cell inh: cell-permeable inhibitors of inositol monophosphatase (IMPase) | P97697 | CHO-M1 cells, IP1 accumulation, HTRF TR-FRET ratio | inhibition (IP1 accumulation), % at 46.1 µM | 120,000 tested, under 10 active | AID 901; active = well fitted curve in the direction sought with a large enough effect in the signal ratio, not every such curve was filed as active; inconclusive = small, poorly fitted or top-dose-only effect, or a change in a side signal; inactive = no such curve, though single readings can be large or run the other way; the % refers to the signal ratio;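 note: cells stimulated with carbachol in lithium chloride buffer; plate controls were DMSO basal wells for no effect and reference inhibitor wells for full effect; higher means more IMPase inhibition seen as more IP1 and lower FRET ratio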
#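 Cellular IMPase inhibition is scored as a rise in cytosolic IP1, detected by competitive TR-FRET between d2-labelled IP1 and a europium anti-IP1 antibody. M1-expressing CHO cells were stimulated with carbachol for 30 min at 37C, with lithium (50 mM LiCl) present in the buffer.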
# PNC inhibitor: inhibitors of perinucleolar compartment assembly; AID 2417; PC3M PTB-GFP, PNC prevalence imaging, 16 h; hits give low values; hit rate 3.1% among 140,000; activity change (PNC), negative = inhibition, % at 10 µM;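 active = readout at or below -70, meaning at least 70% loss of cells showing the perinucleolar compartment, a nuclear body marking cancer cells; inconclusive = readout between -30 and a set limit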;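 note: plate controls were DMSO wells for no effect and camptothecin positive control wells for full effect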
#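 Compounds are pinned in duplicate onto adhered PC3M cells stably expressing GFP-tagged PTB and incubated 16 h at 37 C. Cells are then fixed, nuclei stained with Hoechst, and PNC-positive cells counted.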
# IMPase Li inh: cell-permeable IMPase inhibitors with lithium potentiation; Potency, µM (highest dose often 59.4 µM), inactives show top-dose activity, negative = IMPase inhibition, most hits filed as inhibitors; CHO-M1 cells, IP1 TR-FRET (IP-One), carbachol + lithium; hit rate 0.35% among 210,000;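 note: IP1 builds up when IMPase is blocked and the TR-FRET signal falls; potency is the fitted concentration of half-maximal effect; plate controls were basal vehicle for no effect and high inhibitor control for full effect; nearly all actives have a fitted effect of over 50% in size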
#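 Concentration–response in CHO-M1 cells, lithium-potentiated; 30 min at 37C. IP1 detected by competitive TR-FRET after 10 min lysis at RT. Hill-fitted AC50.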
# ALOX12 inhib: 12-hLO (ALOX12) enzyme inhibition | AID 1452 | Potency, µM (doses to about 57.1 µM), for inactives: at the top dose activity change, negative = inhibition, hits mostly inhibitors | hit rate 0.12% among 150,000 | purified 12-hLO, xylenol orange hydroperoxide absorbance | P18054; note: potency is the fitted concentration of half-maximal effect; nearly all actives have a fitted effect of over 55% in size
#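 Hydroperoxide formation by human 12-lipoxygenase from 40 uM arachidonic acid was followed colorimetrically via ferric-xylenol orange complex, using the 573/405 nm absorbance ratio. Enzyme concentration was 150 nM, with 30 min reaction at room temperature.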
# ALDH1A1 inh: ALDH1A1 (human) enzyme inhibition; P00352; Purified ALDH1A1, NADH fluorescence, propionaldehyde substrate; Potency, µM (doses to about 75.3 µM), for inactives: at the top dose activity, negative = inhibition, most hits filed as inhibitors; hit rate 7.3% among 220,000; active = well fitted inhibition curve with a large enough effect, not every such curve was filed as active; inconclusive = small, poorly fitted or top-dose-only effect, or another doubt; inactive = no such curve, though single readings can be large or run the other way;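 note: potency is the fitted concentration of half-maximal effect; plate controls were no enzyme wells and a reference inhibitor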
# Target sequence (P00352 whole entry, looked up): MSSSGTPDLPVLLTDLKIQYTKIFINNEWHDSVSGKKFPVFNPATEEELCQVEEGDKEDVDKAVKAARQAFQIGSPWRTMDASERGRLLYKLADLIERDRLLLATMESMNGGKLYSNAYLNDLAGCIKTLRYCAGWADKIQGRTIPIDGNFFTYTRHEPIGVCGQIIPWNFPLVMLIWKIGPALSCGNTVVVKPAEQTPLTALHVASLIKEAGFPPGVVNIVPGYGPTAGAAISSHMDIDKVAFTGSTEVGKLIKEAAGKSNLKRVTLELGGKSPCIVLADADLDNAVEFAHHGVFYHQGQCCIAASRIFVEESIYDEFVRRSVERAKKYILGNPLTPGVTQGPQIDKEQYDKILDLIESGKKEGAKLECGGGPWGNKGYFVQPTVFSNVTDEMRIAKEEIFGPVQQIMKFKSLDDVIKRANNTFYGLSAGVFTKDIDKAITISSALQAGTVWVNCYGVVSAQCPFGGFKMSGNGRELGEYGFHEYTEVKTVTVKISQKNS
# Numbers without * were called inactive; ? = inconclusive; . = no result given; [ ] = remark or other dose. Shown are actives, neighbours in structure and some others; about 11% of the full set was active somewhere. Unless noted, calls come from the whole dose curve; as a rule, active = well fitted curve in the direction sought with a large enough effect; inconclusive = small, poorly fitted or top-dose-only effect, or another doubt; inactive = no such curve, though single readings can be large; an effect the other way counts as inactive or inconclusive. Unless noted, % is set by controls: 0 for no effect and ±100 for the full control effect.
SMILES,HPGD inh,IMPase cell inh,PNC inhibitor,IMPase Li inh,ALOX12 inhib,ALDH1A1 inh
CC1(C)O[C@H]2C[C@@H]3[C@H]4CCC5=CC(=O)C=C[C@]5(C)[C@@]4(F)[C@@H](O)C[C@]3(C)[C@]2(C(=O)CO)O1,-11.7%,.,.,-4.1%,-1.2%[0.00818 µM],3.5%
Brc1ccc(-c2csc(NNC3=NCCCCC3)n2)cc1,.,-0.2,-21.8,.,-29.4%,11.2µM*
O=C(Nc1ccc2c(c1)CCC2)c1ccccc1,-15.1%,-4.8,-9.5,2.0%,2.2%,1.4%
CCOC(=O)C1=C(C)NC(=S)N(C(C)=O)C1c1ccccc1 (centres undefined),-18.5%,?,?,-0.1%,8.9%,25.1µM*
O=C(COc1ccccc1)NCCSCc1ccc(Cl)cc1,-9.4%,.,-14.2,4.3%,-1.7%,-0.7%
Cn1cccc1C(C#N)c1cccc(F)c1C#N (centres undefined),.,.,.,3.7%,.,25.1µM*
Cc1cc(C)n(-c2nc3ccccc3c3nc(C)nn23)n1,-7.5%,-6.9,34.0,11.6%[38.3 µM],-2.0%,4.1%
CC(C)(C)NS(=O)(=O)c1ccc(CCC(=O)Nc2ccc3c(c2)OCCO3)cc1,-5.7%,-4.6,-15.4,1.7%,0.2%,3.98µM*
COc1ccc(N2CC(NC(=O)N3CCc4ccccc43)CC2=O)cc1OC (centres undefined),.,.,.,-7.8%,.,-2.6%
Cc1cccc(CSCCNC(=O)CCSc2ccccc2)c1,28.2µM*,.,-23.5,2.2%,-6.1%,?
O=C(CSc1n[nH]c(-c2ccccc2O)n1)N1CCCc2ccccc21,10µM*,5.8,-24.6,-2.1%[38.3 µM],?,1.5%
CCOC(=O)/C=C/C(=O)Nc1ccc(S(=O)(=O)N(C)c2ccccc2)cc1,.,.,.,9.5%,.,25.1µM*
O=C(Nc1cc(C(=O)N2CCCC2)ccc1N1CCCC1)c1ccccc1,25.1µM*,8.9,-111.0*,27.7%[38.3 µM],-4.6%,?
COc1ccc(CNc2nc(-c3cccnc3)nc3ccccc23)c(OC)c1,.,.,.,22.6%,.,-5.5%
O=C(CCOc1ccccc1)Nc1cccc([N+](=O)[O-])c1,.,.,.,12.2%,.,?
Nc1cccc2c(=O)[nH][nH]c(=O)c12,-10.8%,.,.,9.8%,2.0%,?
COC/C=C/C1=CC2=CC(=O)C(C)(OC(=O)c3cnc4ccccc4n3)C(=O)C2=CN1Cc1ccc2c(c1)OCO2 (centres undefined),-3.1%,.,.,2.1%,-6.3%[11.4 µM],?
CC1=C(C(=O)OC(C)C)C(c2c[nH]c3ccccc23)n2ncnc2N1 (centres undefined),3.5%,-3.5,-105.8*,-2.2%[38.3 µM],0.0%,14.8%
COc1ccc(/C=N/NC(=O)CCn2cnc(-c3ccccc3)c2-c2ccccc2)cc1,-5.2%,.,-108.4*,7.5%,-3.7%,?
Cc1cc(NC(=O)C2CCCN(S(=O)(=O)c3cccc4nonc34)C2)ccc1Br (centres undefined),.,2.3,.,.,.,.
CCOC(=S)N/C(=N\S(=O)(=O)c1ccc(C)cc1)c1ccccc1,25.1µM*,-0.4,28.0,0.5%,-0.7%,14.1µM*
COc1ccc(NC(=O)CCCn2c(=O)c3sccc3n(Cc3ccccc3C)c2=O)cc1,-15.3%,.,-5.6,11.9%,-1.0%,3.98µM*
CC1(C)CC2C1CCC1(C)OC1CCC2(C)O (centres undefined),-2.2%,.,.,6.6%,3.7%,4.6%
CCCCC1(C)NC(=O)N(CC(=O)Nc2ccc(S(=O)(=O)N3CCOCC3)cc2)C1=O (centres undefined),-11.2%,8.1,-87.1*,7.0%[38.3 µM],-5.6%,3.16µM*
COCCCNC(=O)c1ccc2c(c1)OCO2,6.31µM*,-2.1,23.5,15.1%[38.3 µM],-4.7%,-2.2%
SMILES,HPGD inh,IMPase cell inh,PNC inhibitor,IMPase Li inh,ALOX12 inhib,ALDH1A1 inh
O=c1c(-c2cccs2)nc2cnc(Oc3cccc(Cl)c3)nc2n1C1CC1,?,.,.,8.9%,3.8%,?
O=C(COC(=O)C1CCN(S(=O)(=O)c2cccc3cccnc23)CC1)c1ccc([N+](=O)[O-])cc1,-6.0%,9.9,-26.5,-4.1%,8.0%,6.31µM*
Cn1nc(-c2ccc(NCCO)c([N+](=O)[O-])c2)c2ccccc2c1=O,.,.,.,10.5%,.,?
C=CCn1c(=S)[nH]c2scc(-c3cccs3)c2c1=O,.,.,.,11.2µM*,.,12.6µM*
COC(=O)CCC(C)C1CCC2C3C(O)C[C@@H]4CC(O)CC[C@@]4(C)C3CC(O)[C@]12C (some centres undefined),-1.2%,.,.,-3.8%,2.3%,12.7%
O=C(CSc1nc(-c2ccccc2)cs1)NCCN1C(=O)CSC1=O,.,.,.,-4.2%,.,-0.7%
CC(NC(=S)NCCc1ccccc1)C(c1cccs1)N1CCN(C)CC1 (centres undefined),-14.0%,.,60.3,5.4%,-0.7%,2.1%
Cc1cc(C(=O)N/N=C2\CC(=O)c3ccccc32)c(C)n1-c1ccccc1,.,.,.,6.2%,.,1.2%
COc1cc(-c2nnc3n(CCc4ccccc4)c(=O)c4ccccc4n23)cc(OC)c1OC,-26.7%,.,?,2.4%,1.7%,0.224µM*
O=C(NCc1ccco1)c1ccc(S(=O)(=O)N2CCCc3ccccc32)cc1,-26.5%,9.9,-19.7,50.9%[38.3 µM],-19.1%,14.1µM*
COc1ccc(NC(=O)CN(Cc2ccccc2)S(=O)(=O)c2ccc(C)cc2)cc1Cl,.,5.3,.,.,.,.
CCOc1ccc(C(=O)Nc2ccc(-c3cc4ccccc4oc3=O)cc2)cc1Br,.,-5.6,.,.,.,.
COc1ccc(NC(=O)CC2C(=O)N(c3cccc(C)c3)C(=O)N2C2CCCCC2)cc1 (centres undefined),0.4%,-0.4,?,11.6%[38.3 µM],0.3%,-2.3%
O=C(OCc1ccccc1)[C@@H]1COC(c2ccc(Br)cc2)=N1,-8.5%,.,.,4.8%,0.5%[0.00818 µM],2.0%
CCOC(=O)c1c(/N=C/N(C)C)sc(C=O)c1-c1ccccc1,.,.,.,-8.5%,.,?
CC(=O)N(Cc1c(C)nn(-c2ccccc2)c1Cl)c1ccc(Cl)cc1,-1.9%,7.1,?,3.3%[38.3 µM],-3.0%,-3.4%
O=C(C1Cc2ccccc2O1)N1CCCCC1 (centres undefined),25.1µM*,2.2,7.1,2.9%[38.3 µM],-2.5%,-2.7%
CC1CCCC(C)N1C(=O)COC(=O)c1cc(Br)ccc1Cl (centres undefined),.,.,.,31.9%,.,20µM*
O=c1[nH]c(-c2ccccn2)nc2ccccc12,.,15.5,?,.,2.3%,?
O=C(O)c1cccc(Cn2c(Cl)c(/C=N/NC(=O)c3ccccc3Cl)sc2=O)c1,28.2µM*,1.0,-25.5,16.3%[38.3 µM],3.3%,?
Cn1cc(Cl)c(-c2n[nH]c(=S)n2-c2ccccc2)n1,-18.7%,.,21.7,11.2µM*,-1.1%,-13.0%
CCNC(=O)NC(=O)C(C)Sc1nc2cc(C(=O)OC)ccc2c(=O)n1-c1ccccc1 (centres undefined),-7.2%,13.3,-18.6,-14.6%[38.3 µM],-4.9%,22.4µM*
CCCC(=O)c1c[nH]c(C(=O)NCc2cccnc2)c1,.,.,.,3.4%,.,28.2µM*
COc1cccc(-c2cc(C(=O)N3CCCCCC3)no2)c1,2.51µM*,12.4,-108.4*,40.1%[38.3 µM],-10.0%,?
Oc1ccc(Br)cc1/C=N/n1cnc2ccccc21,14.1µM*,-13.0,0.4,-3.1%[38.3 µM],0.7%,8.2%
